Laboratory results reported in PubChem BioAssay (NCATS).
Inconclusive results are not listed. The source made the active and inactive calls. Calls come from the whole dose curve; as a rule, active = well fitted inhibition curve with a large enough effect; inconclusive = small, poorly fitted or top-dose-only effect; inactive = flat fitted curve, though single readings scatter.

What was measured:
Test in all cases: qHTS profiling for inhibitors of Plasmodium falciparum proliferation (AID 504749); note: nearly all actives have a fitted effect of over 60% in size
Conditions in all cases: P. falciparum in erythrocytes, SYBR Green DNA, 72 h; series mostly up to 28.7 µM
CP237 = tested on: CP237
Outline: (§1)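 Three-day growth assay of blood-stage parasites in erythrocytes (0.3% parasitemia, 2.5% hematocrit) at 37 C, 5% CO2, quantified by SYBR Green DNA staining after overnight detergent lysis.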

CP238 = tested on: CP238
Outline: as §1

CP247 = tested on: CP247
Outline: as §1

CP250 = tested on: CP250
Outline: as §1

CP252 = tested on: CP252
Outline: as §1

CP256 = tested on: CP256
Outline: as §1

CP260 = tested on: CP260
Outline: as §1

CP262 = tested on: CP262
Outline: as §1

CP265 = tested on: CP265
Outline: as §1

CP266 = tested on: CP266
Outline: as §1

CP268 = tested on: CP268
Outline: as §1

CP269 = tested on: CP269
Outline: as §1

CP286 = tested on: CP286
Outline: as §1

CP291 = tested on: CP291
Outline: as §1

CP297 = tested on: CP297
Outline: as §1

CP305 = tested on: CP305
Outline: as §1

CP315 = tested on: CP315
Outline: as §1

CP325 = tested on: CP325
Outline: as §1

CP329 = tested on: CP329
Outline: as §1

CP335 = tested on: CP335
Outline: as §1

Measured: Potency
Potency is the fitted concentration of half-maximal effect.

Cn1c(=O)c2[nH]c(Br)nc2n(C)c1=O
inactive: all assays above

COc1ccc(-c2cc(C(F)F)nn2-c2ccc(S(N)(=O)=O)cc2)cc1F
inactive: all assays above

CC1=C(C(=O)O)N2C(=O)[C@@H](NC(=O)[C@H](N)c3ccccc3)[C@H]2SC1
inactive: all assays above

O=C(NCCc1c[nH]c2ccccc12)c1cccnc1
inactive: all assays above

CCCCCCCCCCCCCCCC(=O)O
inactive: all assays above

CCN(CC)CCNc1ccc(CO)c2sc3ccccc3c(=O)c12
active: CP237 891 nM | CP238 1000 nM | CP247 891 nM | CP250 1000 nM | CP252 562 nM | CP256 1780 nM | CP260 794 nM | CP265 1580 nM | CP266 5360 nM | CP268 3380 nM | CP269 1900 nM | CP286 2000 nM | CP291 4780 nM | CP297 1690 nM | CP305 3790 nM | CP315 6010 nM | CP325 4780 nM | CP329 4780 nM | CP335 1510 nM
inactive: CP262

COc1ccc(/C=N/NC(=O)c2ccncc2)cc1OC
inactive: all assays above

OCc1ccccn1
inactive: all assays above

CC(C)Cn1cnc2c1c(=O)n(C)c(=O)n2C
inactive: all assays above

C=C[C@@]1(C)CC(=O)[C@]2(O)[C@@]3(C)[C@@H](O)CCC(C)(C)[C@@H]3[C@H](O)[C@H](OC(C)=O)[C@@]2(C)O1
inactive: all assays above

CCOc1ccc(NC(C)=O)cc1
not listed: CP335
inactive: all other assays above

C=CCN1CCc2nc(N)sc2CC1
not listed: CP335
inactive: all other assays above

CCCN(CCC)S(=O)(=O)c1ccc(C(=O)O)cc1
inactive: all assays above

CCCCC(CC)COC(=O)c1ccc(N(C)C)cc1 (stereo not given)
inactive: all assays above

CCNC(=O)NCc1cccc(Cl)c1
inactive: all assays above

c1ccc(CC2=NCCN2)cc1
not listed: CP335
inactive: all other assays above

CC(=O)Oc1ccc(C)cc1
inactive: all assays above

CC(=O)OC[C@H]1O[C@@H](n2ncc(=O)[nH]c2=O)[C@H](OC(C)=O)[C@@H]1OC(C)=O
inactive: all assays above

COc1cc(N)c(Cl)cc1C(=O)NC1CCN(Cc2ccccc2)CC1
inactive: all assays above

CCOC(=O)[C@H](CCc1ccccc1)N[C@@H](C)C(=O)N1[C@H](C(=O)O)C[C@H]2CCCC[C@@H]21
inactive: all assays above

CCC(CC)(CC(=O)Nc1cccc(/C=C/c2nc(C3CCC3)cs2)c1)C(=O)O
inactive: all assays above

NS(=O)(=O)Cc1noc2ccccc12
inactive: all assays above

Nc1ccc(S(=O)(=O)NCc2ccccc2)cc1
inactive: all assays above

CCN(CC)CCNC(=O)COc1ccc(OC)cc1
inactive: all assays above

O[C@@H](c1cc(C(F)(F)F)nc2c(C(F)(F)F)cccc12)[C@H]1CCCCN1
active: CP237 25.1 nM | CP238 44.7 nM | CP247 70.8 nM | CP250 63.1 nM | CP252 31.6 nM | CP256 63.1 nM | CP260 31.6 nM | CP262 190 nM | CP265 35.5 nM | CP266 601 nM | CP268 151 nM | CP269 53.6 nM | CP286 112 nM | CP291 151 nM | CP297 107 nM | CP305 213 nM | CP315 169 nM | CP325 135 nM | CP329 269 nM | CP335 107 nM

COc1cc(C(=O)NCc2ccc(OCCN(C)C)cc2)cc(OC)c1OC
inactive: all assays above

CC(C)=CCOc1ccc(/C=C/C(=O)c2ccc(OCC=C(C)C)cc2OCC(=O)O)cc1
not listed: CP335
inactive: all other assays above

Cc1ccccc1OCC(O)CO (stereo not given)
inactive: all assays above

O=C(O)Cc1csc(-c2ccc(Cl)cc2)n1
inactive: all assays above

CCCCN=C(N)N=C(N)N
inactive: all assays above

CC[C@H](c1ccc(O)cc1)[C@@H](CC)c1ccc(O)cc1
inactive: all assays above

C#C[C@]1(OC(C)=O)CC[C@H]2[C@@H]3CCC4=C/C(=N/O)CC[C@@H]4[C@H]3CC[C@@]21CC
not listed: CP335
inactive: all other assays above

Cl/C(=C\n1cncn1)c1ccc(Cl)cc1Cl
inactive: all assays above

C/C=C/c1ccc(O)c(OC)c1
inactive: all assays above

CCc1oc2ccccc2c1C(=O)c1cc(Br)c(O)c(Br)c1
inactive: all assays above

CCOC(=O)C(C#N)=C(c1ccccc1)c1ccccc1
inactive: all assays above

COc1cc(C)nc(-n2nc(C)cc2OC)n1
inactive: all assays above

CCCCCCCCCCCCCC[N+](C)(C)Cc1ccccc1
active: CP237 5620 nM | CP238 7080 nM | CP247 5620 nM | CP250 11200 nM | CP252 7940 nM | CP256 7940 nM | CP260 5010 nM | CP262 4260 nM | CP265 8910 nM | CP266 10700 nM | CP268 6750 nM | CP269 4780 nM | CP286 3160 nM | CP291 4780 nM | CP297 5360 nM | CP305 5360 nM | CP315 10700 nM | CP325 5360 nM | CP329 4780 nM | CP335 4780 nM

Cc1cc(NS(=O)(=O)c2ccc(N)cc2)nc(C)n1
inactive: all assays above

O=C(O)C(Cc1cc(I)c(O)c(I)c1)c1ccccc1 (stereo not given)
inactive: all assays above

CC(=O)NC(=O)c1ccccc1O
inactive: all assays above

CC(=O)NO
inactive: all assays above

N#CCC(=O)NN
inactive: all assays above

CCOc1ccccc1OCCN[C@H](C)Cc1ccc(OC)c(S(N)(=O)=O)c1
inactive: all assays above

CC(=O)Nc1ccc(OCC(O)CNC(C)C)cc1 (stereo not given)
inactive: all assays above

Cc1cc(C)cc(OCC2CNC(=O)O2)c1 (stereo not given)
inactive: all assays above

NS(=O)(=O)c1ccc(Cl)c(S(N)(=O)=O)c1
inactive: all assays above

CCCCCCCCCCCCCCCCO
inactive: all assays above

Nc1nc(-c2ccccc2)c(Br)c(=O)[nH]1
inactive: all assays above

NCCNC(=O)c1ccc(Cl)cn1
inactive: all assays above

O=c1[nH]c(=O)n([C@H]2C[C@H](O)[C@@H](CO)O2)cc1F
inactive: all assays above

CCN1/C(=C/C=C/c2sc3ccccc3[n+]2CC)Sc2ccccc21
active: CP237 158 nM | CP238 126 nM | CP247 251 nM | CP250 178 nM | CP252 141 nM | CP256 100 nM | CP260 158 nM | CP262 190 nM | CP265 224 nM | CP266 675 nM | CP268 536 nM | CP269 379 nM | CP286 50.1 nM | CP291 379 nM | CP297 849 nM | CP305 190 nM | CP315 757 nM | CP325 601 nM | CP329 426 nM | CP335 107 nM

COP(=O)(OC)OC(c1ccc(Cl)cc1)P(=O)(OC)OC (stereo not given)
inactive: all assays above

COc1cc(NS(=O)(=O)c2ccc(N)cc2)ncn1
inactive: all assays above
